Assay results from ChEMBL document CHEMBL3988442, “University of Dundee, Small-Polar-MMV Screening Library” (2021).
For part of these data: Results with a measured potency or affinity are listed apart.

How the values were obtained:
Parameters in all cases: scale not given: direction of the effect not stated beside the values
[1] = target: Protein translocase subunit SecA (Escherichia coli (strain K12)) (UniProt P10408); test: Assay to Identify E. coli SecA ATPase Inhibitors; type: functional; details: 30 µM
Protein translocase subunit SecA (Escherichia coli (strain K12)), sequence (P10408 whole entry): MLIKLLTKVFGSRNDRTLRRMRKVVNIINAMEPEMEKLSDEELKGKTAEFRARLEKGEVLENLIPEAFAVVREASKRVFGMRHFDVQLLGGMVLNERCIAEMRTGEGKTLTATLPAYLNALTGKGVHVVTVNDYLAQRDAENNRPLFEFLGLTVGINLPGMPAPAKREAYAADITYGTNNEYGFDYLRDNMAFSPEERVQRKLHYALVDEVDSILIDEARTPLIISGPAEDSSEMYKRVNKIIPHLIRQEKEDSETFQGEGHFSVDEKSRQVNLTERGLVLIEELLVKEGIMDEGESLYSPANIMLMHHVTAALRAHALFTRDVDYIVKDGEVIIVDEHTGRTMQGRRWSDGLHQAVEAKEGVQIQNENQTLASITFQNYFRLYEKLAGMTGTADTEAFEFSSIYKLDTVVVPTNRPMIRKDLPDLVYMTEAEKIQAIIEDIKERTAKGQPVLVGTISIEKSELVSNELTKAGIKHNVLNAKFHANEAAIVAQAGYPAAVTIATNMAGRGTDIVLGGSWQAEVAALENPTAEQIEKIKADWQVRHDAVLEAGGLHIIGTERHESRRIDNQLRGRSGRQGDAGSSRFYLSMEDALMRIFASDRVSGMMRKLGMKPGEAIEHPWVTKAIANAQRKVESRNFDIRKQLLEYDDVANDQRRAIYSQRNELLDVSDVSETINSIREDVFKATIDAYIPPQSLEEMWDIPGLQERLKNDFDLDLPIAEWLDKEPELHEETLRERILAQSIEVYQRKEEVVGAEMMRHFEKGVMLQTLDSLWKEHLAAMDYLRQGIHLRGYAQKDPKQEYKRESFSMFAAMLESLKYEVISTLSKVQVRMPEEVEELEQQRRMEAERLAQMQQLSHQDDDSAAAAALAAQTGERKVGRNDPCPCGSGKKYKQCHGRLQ

[2] = target: T1, Ubiquitin-activating enzyme e1, putative (Leishmania donovani (strain BPK282A1)) (UniProt E9BSI1); test: Leishmania donovani Ubiquitin Activating Enzyme (LdE1); type: functional; details: 30 µM
T1 sequence (whole entry): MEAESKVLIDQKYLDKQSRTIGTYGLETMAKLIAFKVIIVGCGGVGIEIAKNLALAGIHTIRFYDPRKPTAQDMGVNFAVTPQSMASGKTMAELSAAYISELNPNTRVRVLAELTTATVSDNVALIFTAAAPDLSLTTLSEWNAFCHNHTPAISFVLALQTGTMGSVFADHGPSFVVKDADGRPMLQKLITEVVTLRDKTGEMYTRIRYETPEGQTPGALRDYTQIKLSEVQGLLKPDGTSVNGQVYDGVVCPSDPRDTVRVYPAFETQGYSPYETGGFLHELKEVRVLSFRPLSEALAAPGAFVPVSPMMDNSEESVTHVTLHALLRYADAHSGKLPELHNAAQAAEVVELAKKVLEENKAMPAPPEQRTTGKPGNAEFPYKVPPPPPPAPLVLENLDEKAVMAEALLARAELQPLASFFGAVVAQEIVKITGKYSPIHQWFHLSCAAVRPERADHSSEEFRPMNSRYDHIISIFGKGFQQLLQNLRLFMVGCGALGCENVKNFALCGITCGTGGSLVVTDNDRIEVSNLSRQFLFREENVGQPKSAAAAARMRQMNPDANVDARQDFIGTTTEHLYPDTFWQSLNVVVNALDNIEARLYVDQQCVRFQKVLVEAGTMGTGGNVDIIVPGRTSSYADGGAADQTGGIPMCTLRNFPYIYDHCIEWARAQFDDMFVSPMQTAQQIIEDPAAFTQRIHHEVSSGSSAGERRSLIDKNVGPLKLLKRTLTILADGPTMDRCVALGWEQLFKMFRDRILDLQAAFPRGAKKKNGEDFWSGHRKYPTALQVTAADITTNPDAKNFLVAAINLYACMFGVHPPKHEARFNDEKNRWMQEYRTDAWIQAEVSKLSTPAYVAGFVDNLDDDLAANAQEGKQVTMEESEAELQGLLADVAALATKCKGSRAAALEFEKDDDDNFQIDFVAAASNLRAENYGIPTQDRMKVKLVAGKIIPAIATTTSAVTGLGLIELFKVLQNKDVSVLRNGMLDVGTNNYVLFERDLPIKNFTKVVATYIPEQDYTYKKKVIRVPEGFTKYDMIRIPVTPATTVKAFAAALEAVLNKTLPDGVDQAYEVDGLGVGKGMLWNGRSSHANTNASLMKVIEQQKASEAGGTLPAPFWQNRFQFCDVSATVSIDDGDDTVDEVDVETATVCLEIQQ

[3] = target: AMP-activated protein kinase, AMPK (Homo sapiens) (UniProt P54646+O43741+P54619+Q9UGJ0+Q9Y478+Q13131+Q9UGI9); test: AMP-dependent Kinase enzyme assay. An in vitro enzyme assay that detects ADP turnover that is directly proportional to AMPK activity. This uses naive AMPK that is activated during the assay with MK-8722; type: functional; details: 30 µM
[4] = target: Sialic acid-binding Ig-like lectin 9 (Homo sapiens) (UniProt Q9Y336); test: Hs-Siglec9 ALPHAscreen SOP 20170721; details: 10 µM
Sialic acid-binding Ig-like lectin 9 (Homo sapiens), sequence (Q9Y336 whole entry): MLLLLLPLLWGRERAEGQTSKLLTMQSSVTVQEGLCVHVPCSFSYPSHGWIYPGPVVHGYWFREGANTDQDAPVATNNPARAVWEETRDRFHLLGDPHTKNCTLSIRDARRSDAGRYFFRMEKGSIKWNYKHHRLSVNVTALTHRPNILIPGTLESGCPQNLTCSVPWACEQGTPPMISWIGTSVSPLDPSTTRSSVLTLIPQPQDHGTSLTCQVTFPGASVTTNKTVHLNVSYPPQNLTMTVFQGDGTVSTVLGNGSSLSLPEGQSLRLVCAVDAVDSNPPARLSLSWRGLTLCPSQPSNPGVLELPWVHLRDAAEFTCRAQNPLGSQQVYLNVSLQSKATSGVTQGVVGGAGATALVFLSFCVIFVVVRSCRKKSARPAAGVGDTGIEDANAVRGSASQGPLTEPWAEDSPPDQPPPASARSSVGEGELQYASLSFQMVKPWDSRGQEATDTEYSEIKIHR

[5] = test system: Trypanosoma cruzi; test: Trypanosoma cruzi phosphomannomutase and mannose-1-phosphate guanylyltransferase assay; type: functional; details: 10 µM
[6] = target: T2, Arginase-2, mitochondrial (Homo sapiens) (UniProt P78540); test: in vitro enzyme assay to detect the production of urea directly proportional to the activity of Arginase II; type: functional; details: 33.3 µM; further: in the data most compounds retested in dose-response had high values
T2 sequence (whole entry): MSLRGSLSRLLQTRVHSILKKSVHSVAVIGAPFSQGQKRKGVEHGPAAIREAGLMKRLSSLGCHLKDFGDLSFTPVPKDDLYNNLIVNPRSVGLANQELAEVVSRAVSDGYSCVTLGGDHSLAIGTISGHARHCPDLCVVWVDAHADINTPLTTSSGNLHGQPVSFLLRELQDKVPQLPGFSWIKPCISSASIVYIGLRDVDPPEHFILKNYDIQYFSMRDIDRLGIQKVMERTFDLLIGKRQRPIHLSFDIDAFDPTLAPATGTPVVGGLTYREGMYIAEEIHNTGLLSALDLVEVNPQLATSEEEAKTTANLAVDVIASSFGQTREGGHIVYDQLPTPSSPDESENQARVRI

[7] = target: T3, Proteasome subunit beta (Trypanosoma cruzi) (UniProt O96673); test: Trypanosoma cruzi proteasome chymotrypsin-like activity (TcProtChymo) assay.; further: in the data most compounds retested in dose-response had high values; type: functional; details: 9.37 µM
T3 sequence (whole entry): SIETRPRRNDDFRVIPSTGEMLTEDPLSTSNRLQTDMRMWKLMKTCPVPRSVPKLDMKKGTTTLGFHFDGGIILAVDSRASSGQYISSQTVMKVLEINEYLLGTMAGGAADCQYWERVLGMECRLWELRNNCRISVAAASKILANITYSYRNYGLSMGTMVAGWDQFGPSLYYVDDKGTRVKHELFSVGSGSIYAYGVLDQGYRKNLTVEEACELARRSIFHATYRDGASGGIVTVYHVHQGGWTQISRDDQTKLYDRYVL

[8] = organism: Homo sapiens; test: To identify inhibition of the IFN signalling (Jak-Stat) pathway via expression of an eGFP reporter gene under the control of an IFN-stimulated response element (ISRE) containing MxA promoter.; type: functional; details: 30 µM
[9] = target: T4, Tyrosyl-tRNA synthetase, putative (Trypanosoma cruzi (strain CL Brener)) (UniProt Q4DSP6); test: Trypanosoma cruzi tyrosyl tRNA synthetase (TcYRS) _High Tyrosine SOP; type: functional; details: 30 µM; further: in the data most compounds retested in dose-response had high values
T4 sequence (whole entry): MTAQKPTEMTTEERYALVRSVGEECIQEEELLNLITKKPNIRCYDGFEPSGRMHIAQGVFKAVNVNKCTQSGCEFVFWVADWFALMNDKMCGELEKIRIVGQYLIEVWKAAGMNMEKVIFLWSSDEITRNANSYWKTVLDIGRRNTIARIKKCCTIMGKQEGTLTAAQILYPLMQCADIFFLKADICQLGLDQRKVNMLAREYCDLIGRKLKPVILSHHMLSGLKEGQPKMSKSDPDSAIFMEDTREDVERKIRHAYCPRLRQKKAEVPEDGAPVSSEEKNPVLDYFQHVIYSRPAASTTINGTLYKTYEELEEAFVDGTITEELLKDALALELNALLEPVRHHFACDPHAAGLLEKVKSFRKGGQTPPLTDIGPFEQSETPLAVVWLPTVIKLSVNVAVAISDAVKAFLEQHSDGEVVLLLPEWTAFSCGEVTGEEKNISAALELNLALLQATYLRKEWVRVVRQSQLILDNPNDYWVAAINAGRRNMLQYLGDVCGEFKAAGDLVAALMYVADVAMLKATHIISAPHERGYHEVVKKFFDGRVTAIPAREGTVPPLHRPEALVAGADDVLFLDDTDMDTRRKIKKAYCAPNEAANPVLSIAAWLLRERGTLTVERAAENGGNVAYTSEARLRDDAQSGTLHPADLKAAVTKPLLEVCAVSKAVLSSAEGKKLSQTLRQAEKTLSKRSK

[10] = target: T4, Tyrosyl-tRNA synthetase, putative (Trypanosoma cruzi (strain CL Brener)); test: Trypanosoma cruzi tyrosyl tRNA synthetase (TcYRS) SOP; type: functional; details: 30 µM
[11] = target: Chromo domain-containing protein 1 (Saccharomyces cerevisiae (strain ATCC 204508 / S288c) (Baker's yeast)) (UniProt P32657); test: ScCHD-1 Enzyme Inhibition Assay; type: functional; details: 30 µM; further: in the data most compounds retested in dose-response had high values
Chromo domain-containing protein 1 (Saccharomyces cerevisiae (strain ATCC 204508 / S288c) (Baker's yeast)), sequence (P32657 whole entry, the tested form may be a part): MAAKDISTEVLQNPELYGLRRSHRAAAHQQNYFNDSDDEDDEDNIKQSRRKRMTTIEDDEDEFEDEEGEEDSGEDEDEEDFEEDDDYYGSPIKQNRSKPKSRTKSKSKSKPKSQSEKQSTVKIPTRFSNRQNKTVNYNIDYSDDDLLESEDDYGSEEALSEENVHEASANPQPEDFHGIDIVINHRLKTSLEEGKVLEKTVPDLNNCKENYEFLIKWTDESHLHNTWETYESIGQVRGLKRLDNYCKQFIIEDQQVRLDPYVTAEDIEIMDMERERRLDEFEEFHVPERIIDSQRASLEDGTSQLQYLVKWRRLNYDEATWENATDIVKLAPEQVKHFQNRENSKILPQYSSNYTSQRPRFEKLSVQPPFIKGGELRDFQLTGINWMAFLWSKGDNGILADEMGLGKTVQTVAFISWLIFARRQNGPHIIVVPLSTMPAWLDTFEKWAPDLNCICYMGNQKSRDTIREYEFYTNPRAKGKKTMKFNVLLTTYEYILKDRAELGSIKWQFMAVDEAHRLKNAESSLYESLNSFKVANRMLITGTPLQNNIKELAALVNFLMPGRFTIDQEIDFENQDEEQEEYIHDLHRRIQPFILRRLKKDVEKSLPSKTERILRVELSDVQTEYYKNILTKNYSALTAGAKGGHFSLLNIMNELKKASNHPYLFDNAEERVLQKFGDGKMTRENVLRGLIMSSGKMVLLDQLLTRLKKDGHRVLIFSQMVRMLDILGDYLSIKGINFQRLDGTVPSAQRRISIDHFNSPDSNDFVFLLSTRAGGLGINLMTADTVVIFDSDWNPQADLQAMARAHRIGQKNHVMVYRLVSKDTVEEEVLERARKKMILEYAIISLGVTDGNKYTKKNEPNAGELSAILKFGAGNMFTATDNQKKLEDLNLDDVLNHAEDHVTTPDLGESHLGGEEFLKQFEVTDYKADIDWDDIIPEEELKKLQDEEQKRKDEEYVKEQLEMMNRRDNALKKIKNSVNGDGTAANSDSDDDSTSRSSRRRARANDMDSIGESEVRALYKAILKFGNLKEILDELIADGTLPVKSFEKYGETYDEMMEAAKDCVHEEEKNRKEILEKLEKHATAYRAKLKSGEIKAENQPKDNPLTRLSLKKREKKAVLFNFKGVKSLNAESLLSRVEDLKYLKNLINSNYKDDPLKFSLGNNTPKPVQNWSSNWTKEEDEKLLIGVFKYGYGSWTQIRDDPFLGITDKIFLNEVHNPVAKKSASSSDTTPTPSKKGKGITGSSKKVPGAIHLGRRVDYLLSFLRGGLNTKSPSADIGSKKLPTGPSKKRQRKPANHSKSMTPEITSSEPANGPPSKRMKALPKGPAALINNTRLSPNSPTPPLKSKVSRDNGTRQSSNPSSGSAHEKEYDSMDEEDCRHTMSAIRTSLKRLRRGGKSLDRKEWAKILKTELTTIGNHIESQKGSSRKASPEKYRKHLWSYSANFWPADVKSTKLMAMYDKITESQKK

Structure (SMILES)	Percent Effect [1] [%]	Percent Effect [2] [%]	Percent Effect [3] [%]	Percent Effect [4] [%]	Percent Effect [5] [%]	Percent Effect [6] [%]	Percent Effect [7] [%]	Percent Effect [8] [%]	Percent Effect [9] [%]	Percent Effect [10] [%]	Percent Effect [11] [%]
Cc1ccc(F)c(OC2(C(=O)O)CCN(C(=O)N3CCCC3)CC2)c1	0.204	-6.94	5.17	-4.4	-1.65	1.32	2.81	-7.85	2.1	0	2.52
Cc1ccc(N2CCCN(C(=O)C(C(C)C)n3cncn3)CC2)nn1 (stereo unspecified)	-1.22	16.2	-7.95	9.29	3.62	2.03	9.16	9.49	7.92	25.6	-6.51
CCc1c(C(=O)N2CCN(CC(N)=O)CC2)cnn1C(C)(C)C	-6.88	13.2	-1.82	18.1	5.32	3.6	11.9	-6.74	4.43	11.1	-7.68
Cc1cccc(CN2C(=O)CC[C@@H]3[C@H]2CCN3CC2CCOCC2)n1	-3.19	16	1.45	-4.46	2.36	0.699	14	-19.1	5.32	11.5	-4.59
CN(Cc1ccsc1)C(=O)c1cccc(F)c1	-5.35	20.8	1.32	3.27	-2.06	-1.07	5.74	9.71	3.88	19.5	-9.1
CCc1ncc(CN(C)C(=O)Nc2cccnc2N2CCCC2)s1	-6.28	13.2	-27.9	8.15	7.38	1.8	10.4	-11.4	5.42	13.6	-1.2
NC(=O)N1CCC2(CCN(Cc3cccc(F)c3)CC2)CC1	-2.86	5.2	-0.226	14.9	1.67	-9.65	14.3	5.51	5.38	11.1	-1.58
CN(C)C(=O)c1cnc2n1CCN(Cc1ccccc1)C2	1.01	13.3	6.19	-6.07	-7.87	8.62	15.2	0.000462	3.19	8.97	-5.59
CCCc1ncc(C(=O)N2CCOC(c3nc(C)n[nH]3)C2)s1 (stereo unspecified)	-2.75	-3.8	4.69	3.58	-6.46	7.1	5.66	11.7	1.04	-2.53	9.76
CC(C)NS(=O)(=O)c1cc(C(=O)O)cc(-c2ccc(CN(C)C)cc2)c1	-8.02	0	5.48	-7.27	-3.81	-0.248	13.7	0.283	0	1.24	-4.61
CCc1n[nH]c(C2CN(C(=O)c3cc4c(s3)CCCC4)CCO2)n1 (stereo unspecified)	-1.02	20.2	0.0672	-4.74	-6.33	-0.76	6.96	30.5	1.48	8.86	-5.65
CN(Cc1cnn(C)c1)C(=O)NCc1csc(Br)c1	-1.72	16.2	10.9	-2.71	-8.08	2.77	14.7	17.1	-3.96	-1.22	-6.6
CNC(=O)c1cccc(CNC(=O)C2CC(=O)N(CCN(C)C)C2)c1 (stereo unspecified)	-5.39	5.33	4.48	0.817	-2.63	-1.04	12.2	14.1	3.83	6.17	-3.88
O=C(CN1CCCC1Cn1cncn1)NC(C1CC1)C1CC1 (stereo unspecified)	-1.42	-1.39	2.21	-0.594	2.04	1.32	10.9	-11.5	3.16	0	-1.96
O=C(Cn1cnc(NC(=O)CC2CCCC2)n1)NCc1ccccc1	-6.6	15.8	-2.47	8.52	9.96	-1.53	2.84	11.9	6.37	17.1	-12.2
CNC(=O)Nc1cc(-c2ccccc2C)nn1CCO	-4.2	7.89	-1.72	-9.84	-3.8	-5.92	17.2	-9.47	1.06	0	-7.09
O=C1[C@H]2CC[C@H](CN(S(=O)(=O)c3ccccc3)C2)N1Cc1cscn1	-9.05	5.48	3.4	-0.832	-1.59	-2.4	-4.02	27.2	-1.04	-1.24	2.37
Cc1cc(NC(=O)C(c2cccc(F)c2)N2CCOCC2)ccn1 (stereo unspecified)	-4.97	10.5	2.55	5.76	1.66	-9.47	10.6	3.19	2.13	7.79	-7.19
O=C(CCc1cccs1)N1CCCCC1Cn1cccn1 (stereo unspecified)	-6.87	10.4	-2.34	-15.4	5.19	-1.47	10.4	1.69	5.71	21.2	-15.9
CCN(C(=O)CN(C)C(c1cccc(F)c1)c1ccccn1)C1CC1 (stereo unspecified)	-1.83	-5.2	-4.08	9.51	6.74	-2.49	2.37	4.69	6.8	7.32	-10.2
COc1ncccc1NC(=O)NCC(O)c1ccc(F)cc1F (stereo unspecified)	-1.59	-6.33	2.46	1.59	-3.79	5.38	20.6	15.3	2.08	5.06	-13.8
